# Compounds without any hit were thinned out: in the full panel of roughly 79,000, 15% have a hit. Unmarked numbers belong to inactive results. Activity calls are given as the source filed them. Cut-off read from the data, not from the text of the source: active = growth inhibition above about 70%; inactive = the rest.
# How the values were obtained:
# [1] = NCI Yeast Anticancer Drug Screen. Data for the rad52 strain (AID 147);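 note: 0% = growth of vehicle-treated control cultures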; conditions: S. cerevisiae rad52 mutant growth inhibition, hits give high values
# Procedure, shortened: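 Here a repair-compromised yeast strain receives each compound; its growth is then quantified and normalised to vehicle-only controls.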
# [2] = NCI Yeast Anticancer Drug Screen. Data for the wt1 strain (AID 149);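 note: 0% = growth of vehicle-treated wt1 cultures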; conditions: S. cerevisiae wt1 strain (SPY 50644) growth inhibition, hits give high values
# Procedure, shortened: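 Readout: yeast growth inhibition, normalised to vehicle controls, in the wt1 strain exposed to test compounds.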
# [3] = NCI Yeast Anticancer Drug Screen. Data for the rad50EPP+ strain (AID 151);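 note: 0% = growth of vehicle-treated control cultures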; conditions: S. cerevisiae rad50 mutant strain, hits give high values
# Procedure, shortened: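 Read-out is yeast growth inhibition relative to vehicle; cells used were the rad50EPP+ strain.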
# [4] = NCI Yeast Anticancer Drug Screen. Data for the mgt1 strain (AID 153); conditions: S. cerevisiae mgt1 mutant growth inhibition, hits give high values
# Procedure, shortened: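 Measured: inhibition of mgt1 yeast growth by compound, normalized to vehicle-treated cultures.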
# [5] = NCI Yeast Anticancer Drug Screen. Data for the rad50 strain (AID 155);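 note: 0% = growth of vehicle-only cultures of the same strain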; conditions: S. cerevisiae rad50 strain growth inhibition, hits give high values
# Procedure, shortened: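 Compounds were tested on a yeast strain with an engineered DNA damage repair alteration; the reported value is growth inhibition normalised to vehicle treatment.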
# [6] = NCI Yeast Anticancer Drug Screen. Data for the mec2-1 strain (AID 157); conditions: S. cerevisiae mec2-1 strain, hits give high values
# Procedure, shortened: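 Using mec2-1 yeast: add compound, measure growth, express inhibition versus vehicle-treated cultures.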
# [7] = NCI Yeast Anticancer Drug Screen. Data for the sgs1 mgt1 strain (AID 161);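 note: 0% = growth of cultures given vehicle only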; conditions: S. cerevisiae sgs1 mgt1 strain, hits give high values
# Procedure, shortened: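 This yeast growth screen uses a strain with defined DNA-repair lesions; compound-treated growth is compared with vehicle-treated growth.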
# [8] = NCI Yeast Anticancer Drug Screen. Data for the CLN2oe strain (AID 163);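 note: 0% = growth of vehicle-only control cultures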; conditions: S. cerevisiae CLN2oe strain, hits give high values
# Procedure, shortened: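 Whole-cell yeast growth assay. A strain engineered for altered cell-cycle control received compound, and inhibition relative to vehicle-treated cultures was recorded.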
# [9] = NCI Yeast Anticancer Drug Screen. Data for the cln2 rad14 strain (AID 165);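 note: 0% = growth equal to vehicle treated cultures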; conditions: S. cerevisiae cln2 rad14 strain, hits give high values
# Procedure, shortened: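 Yeast strain cln2 rad14, bearing defects in cell cycle control and DNA repair, serves as the test system; values reflect growth inhibition compared with vehicle.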
# [10] = NCI Yeast Anticancer Drug Screen. Data for the bub3 strain (AID 167); conditions: S. cerevisiae bub3 mutant strain, hits give high values
# Procedure, shortened: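 Growth of a checkpoint-deficient yeast mutant is measured after compound exposure. Values represent inhibition relative to vehicle.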
# [11] = NCI Yeast Anticancer Drug Screen. Data for the wt2 strain (AID 169);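 note: 0% = growth of vehicle-treated yeast cultures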; conditions: S. cerevisiae wt2 strain growth inhibition, hits give high values
# Procedure, shortened: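 Treated yeast vs. vehicle-treated yeast: growth inhibition determined.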
# [12] = NCI Yeast Anticancer Drug Screen. Data for the mlh1 strain (AID 171);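 note: 0% = growth of vehicle-treated control cultures of the same strain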; conditions: S. cerevisiae mlh1 strain growth inhibition, hits give high values
# Procedure, shortened: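 A yeast strain with a defined genetic lesion serves as the test organism. Cultures receive compound or vehicle, and growth is measured.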
# [13] = NCI Yeast Anticancer Drug Screen. Data for the sgs1 strain (AID 173);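 note: 0% = growth of vehicle-only control cultures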; conditions: S. cerevisiae sgs1 mutant, hits give high values
# Procedure, shortened: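 A genetically defined yeast mutant is incubated with the test compound, and its growth is compared to that of the same strain given vehicle.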
# [14] = NCI Yeast Anticancer Drug Screen. Data for the mlh1 rad18 strain (AID 175); conditions: S. cerevisiae mlh1 rad18 strain growth inhibition, hits give high values
# Procedure, shortened: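 Steps: expose repair-defective yeast to compound; measure growth; express inhibition against vehicle-treated controls.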
# [15] = NCI Yeast Anticancer Drug Screen. Data for the rad18 strain (AID 177); conditions: S. cerevisiae rad18 mutant growth inhibition, hits give high values
# Procedure, shortened: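 Measured value is growth inhibition of a yeast strain bearing a DNA repair alteration, referenced to vehicle-treated cells.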
# [16] = at 5.0 µM (retest, dose inferred, filed as 0.5)
# [17] = at 50.0 µM (retest, dose inferred, filed as 5.0)
smiles,measurement,setting,value
C/C(=N\Nc1ccc([N+](=O)[O-])cc1[N+](=O)[O-])c1sc(-n2nc(-c3ccccc3)cc2-c2ccccc2)nc1C,growth inhibition,[1]; at 1.2 µM,-1%
same,growth inhibition,[1]; at 3.7 µM,13%
same,growth inhibition,[1]; at 11.0 µM,7%
same,growth inhibition,[1]; at 33.0 µM,0%
same,growth inhibition,[1]; at 100.0 µM,26%
same,growth inhibition,[2]; at 1.2 µM,-21%
same,growth inhibition,[2]; at 3.7 µM,-4%
same,growth inhibition,[2]; at 11.0 µM,-13%
same,growth inhibition,[2]; at 33.0 µM,-1%
same,growth inhibition,[2]; at 100.0 µM,-4%
same,growth inhibition,[3]; at 1.2 µM,7%
same,growth inhibition,[3]; at 3.7 µM,22%
same,growth inhibition,[3]; at 11.0 µM,27%
same,growth inhibition,[3]; at 33.0 µM,50%
same,growth inhibition,[3]; at 100.0 µM,59%
same,growth inhibition,[4]; at 1.2 µM,18%
same,growth inhibition,[4]; at 3.7 µM,6%
same,growth inhibition,[4]; at 11.0 µM,6%
same,growth inhibition,[4]; at 33.0 µM,32%
same,growth inhibition,[4]; at 100.0 µM,60%
same,growth inhibition,[5]; at 1.2 µM,-1%
same,growth inhibition,[5]; at 3.7 µM,0%
same,growth inhibition,[5]; [16],25%
same,growth inhibition,[5]; at 11.0 µM,-15%
same,growth inhibition,[5]; at 33.0 µM,4%
same,growth inhibition,[5]; [17],62%
same,growth inhibition,[5]; at 50.0 µM,80% (active)
same,growth inhibition,[5]; at 100.0 µM,10%
same,growth inhibition,[6]; at 1.2 µM,11%
same,growth inhibition,[6]; at 3.7 µM,16%
same,growth inhibition,[6]; [16],0%
same,growth inhibition,[6]; at 11.0 µM,15%
same,growth inhibition,[6]; at 33.0 µM,22%
same,growth inhibition,[6]; [17],16%
same,growth inhibition,[6]; at 50.0 µM,66%
same,growth inhibition,[6]; at 100.0 µM,34%
same,growth inhibition,[7]; [16],11%
same,growth inhibition,[7]; [17],57%
same,growth inhibition,[7]; at 50.0 µM,75.3% (active)
same,growth inhibition,[8]; at 1.2 µM,8%
same,growth inhibition,[8]; at 3.7 µM,12%
same,growth inhibition,[8]; at 11.0 µM,9%
same,growth inhibition,[8]; at 33.0 µM,18%
same,growth inhibition,[8]; at 100.0 µM,26%
same,growth inhibition,[9]; [16],29%
same,growth inhibition,[9]; [17],34%
same,growth inhibition,[9]; at 50.0 µM,61.6%
same,growth inhibition,[10]; at 1.2 µM,15%
same,growth inhibition,[10]; at 3.7 µM,25%
same,growth inhibition,[10]; [16],31%
same,growth inhibition,[10]; at 11.0 µM,46%
same,growth inhibition,[10]; at 33.0 µM,42%
same,growth inhibition,[10]; [17],74% (active)
same,growth inhibition,[10]; at 50.0 µM,79% (active)
same,growth inhibition,[10]; at 100.0 µM,62%
same,growth inhibition,[11]; at 1.2 µM,-21%
same,growth inhibition,[11]; at 3.7 µM,-22%
same,growth inhibition,[11]; at 11.0 µM,-25%
same,growth inhibition,[11]; at 33.0 µM,-11%
same,growth inhibition,[11]; at 100.0 µM,68%
same,growth inhibition,[12]; at 1.2 µM,1%
same,growth inhibition,[12]; at 3.7 µM,-15%
same,growth inhibition,[12]; at 11.0 µM,-16%
same,growth inhibition,[12]; at 33.0 µM,5%
same,growth inhibition,[12]; at 100.0 µM,25%
same,growth inhibition,[13]; at 1.2 µM,0%
same,growth inhibition,[13]; at 3.7 µM,6%
same,growth inhibition,[13]; at 11.0 µM,13%
same,growth inhibition,[13]; at 33.0 µM,11%
same,growth inhibition,[13]; at 100.0 µM,25%
same,growth inhibition,[14]; [16],24%
same,growth inhibition,[14]; [17],60%
same,growth inhibition,[14]; at 50.0 µM,79.3% (active)
same,growth inhibition,[15]; at 1.2 µM,-9%
same,growth inhibition,[15]; at 3.7 µM,11%
same,growth inhibition,[15]; at 11.0 µM,14%
same,growth inhibition,[15]; at 33.0 µM,24%
same,growth inhibition,[15]; at 100.0 µM,36%

# — PubChem BioAssay (NCI)
